Screening data as filed in PubChem.
Compounds with a hit are over-represented: about 18% of the library has one in this group of screens.
DT40 TDP1 no CPT = qHTS for Inhibitors of human tyrosyl-DNA phosphodiesterase 1 (TDP1): qHTS in cells in absence of CPT; DT40 Tdp1-/- hTDP1 cells, no CPT, ATP luminescence, 48 h; Potency, µM (highest dose often 46.2 µM), without a hit: top-dose activity change, negative = growth inhibition, actives largely listed as inhibitors; actives 15% (n = 420,000); AID 686978, 2013; note: potency is the fitted concentration of half-maximal effect; nearly all actives have a fitted effect of over 55% in size
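Seeded 400 DT40-hTDP1 cells/well (vehicle DMSO, no 20 nM CPT); pinned compounds; ≥48 hr at 37 °C; CellTiter-Glo luminescence as viability measure.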
RORgamma inh = ROR gamma (mouse) transcription inhibition; P51450; Drosophila S2 Gal4-RORgamma UAS-luciferase reporter, 20 h; Potency, µM (top dose mostly 53.6 µM), inactives show at the top dose activity change, negative = inhibition, actives largely listed as inhibitors; actives 5.4% (n = 310,000); AID 2551; note: potency is the fitted concentration of half-maximal effect; nearly all actives have a fitted effect of over 60% in size
Target sequence (P51450 whole entry, looked up, the tested form may be a part): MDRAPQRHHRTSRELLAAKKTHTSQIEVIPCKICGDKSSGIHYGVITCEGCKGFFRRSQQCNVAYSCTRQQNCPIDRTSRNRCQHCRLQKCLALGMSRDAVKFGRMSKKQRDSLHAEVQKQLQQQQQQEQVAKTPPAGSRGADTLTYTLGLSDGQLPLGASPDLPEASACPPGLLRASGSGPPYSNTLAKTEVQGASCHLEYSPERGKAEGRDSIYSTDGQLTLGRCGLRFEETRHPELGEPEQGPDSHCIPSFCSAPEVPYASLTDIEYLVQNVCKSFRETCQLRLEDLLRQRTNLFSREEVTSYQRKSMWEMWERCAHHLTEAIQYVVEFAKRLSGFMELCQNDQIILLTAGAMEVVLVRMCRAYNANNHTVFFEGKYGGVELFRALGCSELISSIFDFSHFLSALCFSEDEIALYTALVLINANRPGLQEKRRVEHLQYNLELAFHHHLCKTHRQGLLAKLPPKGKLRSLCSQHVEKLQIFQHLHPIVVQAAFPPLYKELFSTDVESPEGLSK
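Drosophila Schneider cells stably carrying a metallothionein-driven Gal4 DBD–ROR gamma fusion and a UAS-Photinus luciferase reporter were exposed to compound for 1 hr, then induced with copper sulfate (700 uM final) for 20 hr at ambient temperature before luminescence reading.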
LDHA inh = LDHA (human) enzyme inhibition. P00338. purified LDHA, NADH/diaphorase-resazurin fluorescence; hits give low values. activity change, % (values are at about 110 or 230 µM). actives 0.15% (n = 480,000). AID 1347041; in the data active = activity change below about -30%; inconclusive = mostly about -25% to -30%;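 note: plate controls were DMSO wells for no effect and wells without enzyme for full effect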
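Remaining NADH was detected by diaphorase (0.133 mg/mL) converting 37 µM resazurin to fluorescent resorufin, read at 0 and 20 minutes. The preceding 5-minute room-temperature reaction used 2 nM LDHA, 0.2 mM sodium pyruvate and 0.06 mM NADH at pH 7.4.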
IL-1B inflam inh = inhibitors of inflammasome signaling (IL-1 beta secretion); THP-1 LPS/ATP IL-1B secretion, AlphaLISA, 16 h; hits give low values; activity change, % at 57.5 µM; actives 4.7% (n = 360,000); in the data active = activity change below about -50%; inconclusive = mostly about -30% to -49%
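Secreted IL-1B measured by AlphaLISA bead assay after 16 h compound exposure of THP-1 cells; compounds (final up to 57.5 uM) added 1 h before LPS (250 ng/mL) and ATP (1.25 mM) stimulation; lower signal means less secretion.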
DT40 TDP1 CPT = DT40-hTDP1 cell growth loss with CPT; AID 686979; Potency, µM (highest dose often 46.2 µM), inactives show at the highest dose activity change, negative = growth inhibition, most hits filed as inhibitors; actives 12% (n = 420,000); chicken DT40 Tdp1-/-;hTDP1 cells + 20 nM CPT, ATP luminescence, 48 h; note: potency is the fitted concentration of half-maximal effect; nearly all actives have a fitted effect of over 55% in size
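Cell growth measured by CellTiter-Glo luminescence after a minimum 48 h, 37 C compound exposure with 20 nM CPT in Tdp1-knockout DT40 cells stably expressing hTDP1, seeded 400/well; qHTS titration format.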
Gal4-VP16 FLuc = inhibits Gal4-VP16 luciferase reporter, ROR gamma counter-screen. Drosophila S2 Gal4-VP16 UAS-luciferase, luminescence, 20 h. Potency, µM (top dose mostly 53.6 µM), for the others: at the top dose activity, negative = inhibition, actives largely listed as inhibitors. actives 3.5% (n = 310,000). AID 2546;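 note: Gal4-VP16 expression switched on by copper sulfate through the metallothionein promoter; potency is the fitted concentration of half-maximal effect; nearly all actives have a fitted effect of over 50% in size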
Active calls of the source: *; ? = inconclusive; nt = no result shown; [ ] = dose if it differs, or a comment. Unless noted, calls come from the whole dose curve; as a rule, active = well fitted curve in the direction sought with a large enough effect; inconclusive = small, poorly fitted or top-dose-only effect, or another doubt; inactive = no such curve, though single readings can be large; an effect the other way counts as inactive or inconclusive. Unless noted, % is set by controls: 0 for no effect and ±100 for the full control effect.

SMILES	DT40 TDP1 no CPT	RORgamma inh	LDHA inh	IL-1B inflam inh	DT40 TDP1 CPT	Gal4-VP16 FLuc
O=C(Nc1ccccc1C(F)(F)F)c1ccccc1	nt	nt	6	nt	nt	nt
Fc1ccc(F)c(-c2csc(NCc3ccco3)n2)c1	nt	nt	11	nt	nt	nt
Cc1occc1C(=O)N/N=C/C1=C(N2CCOCC2)C(=C\c2ccc(Cl)cc2)/CC1	0.92µM*	-114%	3	3	?	?
CC1CCCC(C)N1C(=O)COC(=O)c1c[nH]c2ccccc12 (stereo unspecified)	3.3µM*	nt	-1	-7	-8%	nt
CC(=O)c1cccc(-n2c(=O)c3c4c(sc3n(Cc3cccc(C)c3)c2=O)CN(C(C)=O)CC4)c1	15µM*	nt	3	nt	16µM*	nt
CC(C)(C)c1ccc2c(c1)OCCOCCOCCOCCO2	nt	nt	-6	nt	nt	nt
NC(=S)N/N=C/c1ccc2ccccc2c1	23µM*	?	-6	7	23µM*	?
O=C(Nc1ccc(F)cc1F)N1CCCC(c2nc(-c3ccc(F)cc3)no2)C1 (stereo unspecified)	?	2%	-6	-15	18µM*	-4%
O=C(NCc1cccc(Cl)c1)c1cnn2c1NC(c1ccco1)CC2C(F)(F)F (stereo unspecified)	16µM*	23%	2	-53*	18µM*	-4%
S=C(NC1CCCCC1)N1CCOCCOCCN(C(=S)NC2CCCCC2)CCOCCOCC1	?	-11%	-4	-9	?	?
O=[N+]([O-])c1ccc(/C=N/O)cc1	nt	nt	0	nt	nt	nt
CCN1CCN(c2cc(C)c3cc(NC(=O)CCC(=O)Nc4ccc(OC)c(OC)c4)ccc3n2)CC1	-23%	1%	0	-6	-1%	-2%
O=C(NCC(c1ccco1)N1CCN(c2ccccc2F)CC1)C(=O)NC1CCCC1 (stereo unspecified)	9.2µM*	nt	-1	6	?	nt
COc1ccc(-c2csc(NC(=O)CSc3nnc(Nc4ccccc4C)s3)n2)cc1	6.5µM*	-33%	-1	20	6.5µM*	8%
CC(=O)Nc1ccc(S(=O)(=O)O)c2cc(S(=O)(=O)O)c(N=Nc3ccc(N=Nc4ccc(S(=O)(=O)O)cc4)c4ccc(S(=O)(=O)O)cc34)c(O)c12	13µM*	nt	9	nt	8.9µM*	nt
Cc1ccc(/C=C2\SC(=S)N(NS(=O)(=O)c3ccc(C)cc3)C2=O)cc1	2%	6%	-3	3	-2%	-3%
CC(NC(=O)CSC1=NCCS1)c1ccccc1 (stereo unspecified)	-3%	5µM*	-7	-55*	8%	-4%
CCN(CC)S(=O)(=O)c1ccc(N2CCCCC2)c(C(=O)Nc2ccccc2N2CCOCC2)c1	9.2µM*	10%	-3	-19	10µM*	2%
COc1ccc(Cl)cc1C(=O)NCCN(C)C	-6%	18%	-4	0	-3%	5%
Cc1csc2ncnc(N3CCN(C(=O)Nc4ccc(OC(F)(F)F)cc4)CC3)c12	5.8µM*	-54%	0	-71*	10µM*	?
Cc1cc(/C=C(\C#N)C(=O)O)c(C)n1CC1CCCO1 (stereo unspecified)	21µM*	1%	-1	-14	?	8%
CCCc1nc(NCC2CCCO2)c(C#N)c2c1CCCC2 (stereo unspecified)	nt	nt	9	nt	nt	nt
CN(C)C(CNc1oc(-c2ccc(Cl)cc2)nc1C#N)c1cccs1 (stereo unspecified)	nt	nt	3	nt	nt	nt
O=C(/C(=N\Nc1ccc([N+](=O)[O-])cc1)Sc1nnnn1-c1ccccc1)c1ccccc1	?	?	-10	0	?	?
C#CCOCCOCCOCCNc1nc(N2CCN(C(=O)CCCCCCCCCCNC(=O)Cn3cc(C[C@@H](C)O)nn3)CC2)nc(N2CCN(C(=O)CCCCCCCCCCNC(=O)[C@@H]([C@H](C)CC)n3cc(CCCCCN)nn3)CC2)n1	5.8µM*	nt	7	-105*	13µM*	nt
SMILES	DT40 TDP1 no CPT	RORgamma inh	LDHA inh	IL-1B inflam inh	DT40 TDP1 CPT	Gal4-VP16 FLuc
NC1=NC(c2c[nH]c3ccccc23)n2c(nc3ccccc32)N1 (stereo unspecified)	nt	nt	-9	nt	nt	nt
NC(=S)N/N=C/c1ccc(/C=N/NC(N)=S)cc1	0%	-16%	-2	35	?	-6%
CN(Cc1ccccc1F)C(=O)c1cccc(NC(=O)CC2SC(N3CCCCC3)=NC2=O)c1 (stereo unspecified)	23µM*	nt	-3	-1	18µM*	nt
Cc1ccc(C(=O)Nc2ccc3nccnc3c2)cc1	16µM*	-45%	-3	-28	?	?
O=C(c1ccco1)N1CCN(c2ccc([N+](=O)[O-])cc2Cl)CC1	?	-13%	-15	-5	?	4%
COCCN1CCN(Cc2cn(C)nc2-c2ccc(Oc3ccccc3)cc2)CC1	1%	12%	1	?	?	1%
CCc1ccc(-n2nc3cc(C)c(NC(=O)c4cccc5ccccc45)cc3n2)cc1	?	nt	-4	nt	21µM*	nt
Cc1ccccc1CS(=O)(=O)c1cnc2ccccc2n1	29µM*	-35%	-3	-119*	?	17%
COc1ccc(OC)c(CN2CCOc3ccc(C(O)c4cccnc4)cc3C2)c1 (stereo unspecified)	-29%	nt	nt	nt	10%[9.04 µM]	nt
O=C(N/N=C/C1=C(N2CCOCC2)C(=C\c2ccccc2)/CC1)Nc1ccccc1	8.2µM*	17%	-3	5	12µM*	-5%
O=C(/C=C/c1ccccc1)NC(=S)Nc1ccc(CN2CCOCC2)cc1	18µM*	4µM*	-3	-109*	?	?
Cc1ccc(CNC(=O)c2cccn2-c2nnc(N3CCCC3)s2)cc1	?	nt	-7	nt	?	nt
Cc1ccccc1CSc1cn(CCNC(=O)c2cccs2)c2ccccc12	?	nt	0	nt	23µM*	nt
CCN(CC)S(=O)(=O)c1ccc(OC)c(NC(=O)c2nn(C)c(=O)c3ccccc23)c1	nt	nt	-1	nt	nt	nt
COc1ccc(OC)c(CN2CCC(C(O)(c3ccccc3)c3ccccc3)CC2)c1	nt	nt	0	nt	nt	nt
COCC(=O)N/N=C\c1ccccc1OC/C=C/c1ccccc1	26µM*	-4%	-3	41	?	-17%
Cc1ccc(NC(=S)N/N=C/c2cccn2Cc2ccccc2F)cc1	3.7µM*	0.35µM*	-5	9	4.6µM*	1.1µM*
Cn1cc(CN2CCN(c3ccc(Cl)cn3)CC2)c(-c2ccccc2F)n1	?	13%	-15	?	?	-14%
Cc1cc(C(=O)CSc2nc3ccccc3o2)c(C)n1CC1CCCO1 (stereo unspecified)	18µM*	1%	-2	6	9.2µM*	?
